TDP1 cell noCPT – qHTS for Inhibitors of human tyrosyl-DNA phosphodiesterase 1 (TDP1): qHTS in cells in absence of CPT; DT40 Tdp1-/- hTDP1 cells, no CPT, ATP luminescence, 48 h; AID 686978, 2013; actives 15% (n = 420,000); Potency, µM (series often up to 46.2 µM), for inactives: at the highest dose activity change, negative = growth inhibition, actives largely listed as inhibitors; also: potency is read from the fitted curve at half-maximal effect; nearly all actives have a fitted effect of over 55% in size
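Growth kinetics read by CellTiter-Glo luminescence after ≥48 hr at 37 °C. Cells: DT40 Tdp1-/- stably carrying human TDP1, 400 per well, compound exposure in the absence of CPT (DMSO vehicle).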
HT1080NT lethal – kills 2HG-producing HT-1080-NT fibrosarcoma cells; actives 1.6% (n = 360,000); AID 686970; Potency, µM (titrated, usually from 46.1 µM), inactives show at the highest dose activity, negative = less viability, hits mostly cytotoxic; HT-1080-NT fibrosarcoma viability, CellTiter-Glo ATP luminescence, 48 h;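 also: NT is the 2HG producing partner of a matched IDH1 knockdown line; potency is read from the fitted curve at half-maximal effect; 0% = DMSO-treated cells and -100% = media-only wells without cells; nearly all actives have a fitted effect of over 55% in size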
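Viability by CellTiter-Glo luminescence after 48 h compound exposure at 37C of HT-1080-NT cells (750/well, RPMI, 5% FBS). % activity scaled between DMSO wells and medium-only wells, then curve-fitted and categorized by curve class.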
DT40 TDP1 CPT – DT40-hTDP1 cell growth loss with CPT. Potency, µM (highest dose often 46.2 µM), for the others: at the top dose activity change, negative = growth inhibition, most hits filed as inhibitors. AID 686979. actives 12% (n = 420,000). chicken DT40 Tdp1-/-;hTDP1 cells + 20 nM CPT, ATP luminescence, 48 h; also: potency is read from the fitted curve at half-maximal effect; nearly all actives have a fitted effect of over 55% in size
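Cell growth measured by CellTiter-Glo luminescence after a minimum 48 h, 37 C compound exposure with 20 nM CPT in Tdp1-knockout DT40 cells stably expressing hTDP1, seeded 400/well; qHTS titration format.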
IL1B secr inh – inflammasome signaling inhibition, IL-1 beta readout; THP-1 LPS/ATP IL-1B secretion, AlphaLISA, 16 h; hits give low values; AID 743279; activity change, % at 57.5 µM; actives 4.7% (n = 360,000); in the data active = activity change below about -50%; inconclusive = mostly about -30% to -49%
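THP-1 cells pretreated 1 hr with compounds (up to 57.5 uM final), then stimulated with LPS (250 ng/mL final) plus ATP (1.25 mM final); secreted IL-1B measured by AlphaLISA after 16 hr, decreased signal indicating inhibition.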
HT1080 IDH1KD tx – toxicity to HT-1080 IDH1 knockdown cells (counter line); HT-1080 IDH1 knockdown viability, ATP luminescence, 48 h; Potency, µM (highest dose often 46.1 µM), for the others: at the top dose activity, negative = toxicity, most hits filed as cytotoxic; actives 2% (n = 360,000); AID 686971;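 also: potency is read from the fitted curve at half-maximal effect; 0% = DMSO wells and -100% = cell-free medium wells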
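IDH1KD HT-1080 cells, 750/well, RPMI + 5% FBS; compound pinned after 2 h settling; 48 h, 37 °C; CellTiter-Glo luminescence; % activity normalised to DMSO and no-cell wells; curves fitted, classed by r2 and efficacy.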
Active calls of the source: *; ? = inconclusive; / = not tested or not shown; [ ] = another dose, or the depositor's remark. An excerpt weighted towards active compounds, which were near 19% of everything screened. Unless noted, calls follow the shape of the dose curve; as a rule, active = well fitted curve in the direction sought with a large enough effect; inconclusive = small, poorly fitted or top-dose-only effect, or another doubt; inactive = no such curve, though single readings can be large; an effect the other way counts as inactive or inconclusive. Unless noted, % is scaled to controls: 0 for no effect and ±100 for the full control effect.

SMILES	TDP1 cell noCPT	HT1080NT lethal	DT40 TDP1 CPT	IL1B secr inh	HT1080 IDH1KD tx
N#Cc1c(-c2ccccc2)nc(-c2ccccc2)nc1N1CCOCC1	?	5%	-17%	?	13%
O=C1NC[C@@H](CCCCN2C[C@H](Cc3ccc(O)cc3)N(CCc3ccccc3)C(=O)C2=O)N(CCc2ccccc2)C1=O	1%	-2%	0%	-27	1%
COc1ccc(-c2[nH]ncc2CN(CCO)CC23CC4CC(CC(C4)C2)C3)c(OC)c1	?	-17%	-22%	?	-12%
O=C(C[n+]1ccc(Cc2ccccc2)cc1)Nc1ccc([N+](=O)[O-])cc1Cl	15µM*	-4%	?	?	1%
COc1ccc(CNC(=O)c2cnn(-c3ccc(C)cc3)c2-n2cccc2)cc1OC	16µM*	/	?	/	/
Cc1cccc(Cn2c(-c3cccs3)nc3ccccc32)c1	?	/	-21%	/	/
Cc1cc(C)n2nc(C(=O)OCC(=O)N(CC(C)C)C3CCS(=O)(=O)C3)nc2n1 (stereo not drawn)	-6%	9%	27%	3	0%
CCN(C(=O)CSc1ncccn1)C1CCS(=O)(=O)C1 (stereo not drawn)	14%	-6%	-4%	-9	1%
CCOC(=O)c1ccc(S(=O)(=O)N2CCN(C(=O)CSc3nc4ccccc4o3)CC2)cc1	12µM*	1%	12µM*	0	-6%
COc1ccc(C(CNC(=O)c2cccc(S(=O)(=O)Nc3ccc(F)cc3)c2)N2CCCCC2)cc1 (stereo not drawn)	?	-25%	?	-1	-13%
Cc1cc(C)c(Nc2nc3ccccc3n3c(C)nnc23)c(C)c1	13µM*	/	15µM*	/	/
C[C@@H](NC(=O)[C@@H]1Cc2ccccc2CN1C(=O)OC(C)(C)C)C(=O)NCC1CCCO1 (stereo partly drawn)	4%	0%	-7%	33	2%
COC(=O)c1ccc(CNC(=O)C2CCC(=O)N(CCCc3ccccc3)C2)cc1 (stereo not drawn)	?	-4%	13µM*	0	-4%
CN(C)CCCNC(=O)N1c2ccccc2Sc2ccccc21	-2%	-2%	13%	-28	-2%
NC[C@H]1O[C@H](O[C@H]2[C@H](O)[C@@H](O[C@H]3O[C@H](CO)[C@@H](O)[C@H](N)[C@H]3O)[C@H](N)C[C@@H]2N)[C@H](O)[C@@H](O)[C@@H]1O	?	/	-8%[21.1 µM]	/	/
O=C(CCc1nc(-c2ccccc2F)no1)Nc1cccc(C(F)(F)F)c1	15µM*	/	18µM*	/	/
COCCC(=O)Nc1ccc2c(c1)CN(C(=O)c1ccc(CSC)o1)CC2	2.9µM*	-3%	-28%	11	1%
COc1cc(CNCc2ccncc2)cc(OC)c1OC	-7%	-2%	-4%	-13	-1%
Cc1ccc(NC(=S)Nc2ccc3nc(-c4ccccn4)c(-c4ccccn4)nc3c2)cc1C	?	5%	26µM*	-9	15%
COC(=O)CCC(C)C1CCC2C3CCC4CC(O)CCC4(C)C3=CC(=O)C12C (stereo not drawn)	?	19%	?	-53*	-2%
CCCC(=O)Nc1sc(C)c(C)c1C(=O)Nc1cccc(C)c1	-7%	7%	-13%	-59*	-3%
COc1ccc(C(C)(C)NC(=O)C2CCC(=O)N(C3CC3)C2)cc1OC (stereo not drawn)	-8%	-2%	-1%	-1	-2%
COc1ccc(Cn2c(CCC(=O)Nc3cccc(OC)c3)nc3cccnc32)cc1	-3%	/	-17%	/	/
CCc1ccccc1NC(=O)Cn1c(=O)oc2ccccc21	0.46µM*	/	2.3µM*	/	/
CCCNC(=O)Nc1ccc2c(c1)OC[C@H](C)N(C(=O)C1CCCCC1)C[C@@H](C)[C@H](OC)CN(C)C2=O	-12%	17%	-25%	26	17%
COC(=O)[C@@H]1CCCN1Cc1ccc2c(c1)CN(Cc1cccn1-c1ccccn1)CCO2	-13%	/	9%[9.04 µM]	/	/
CCCCOC(=O)c1cccc(NC(=O)c2cc3ccccc3o2)c1	5.2µM*	/	13µM*	/	/
C[C@@H]1CN([C@H](C)CO)C(=O)CCCn2nncc2CO[C@@H]1CN(C)S(=O)(=O)c1ccc(Oc2ccccc2)cc1	?	-6%	?	-23	-10%
COc1ccccc1/C=C\C(=O)NCC(=O)N/N=C/c1cccc(OC)c1O	7.3µM*	?	7.3µM*	183	15µM*

Compound activity: PubChem, National Center for Advancing Translational Sciences (NCATS)
